Assay [1] is described as follows: AP1 Signaling Pathway (AID 357; active = well fitted curve in either direction with a large enough effect, not every such curve was filed as active;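 note: ME-180 reporter cells stimulated with EGF at its EC50 level; % is set by controls: 0 for no effect and ±100 for the full control effect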). To be noted: ME-180 AP-1-bla reporter, EGF-induced, beta-lactamase ratio, 5 h; at 7.69 µM (top of the series) unless noted. In short, it runs like this:
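Read-out was the 460nm/530nm emission ratio (excitation 405nm) after CCF4 loading for 2.5 hours at room temperature. Cells carried an AP-1-driven beta-lactamase reporter, were stimulated with EC50 EGF plus compound for 5 hours, and AC50 values came from titrations.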

Assay [2] can be described thus: NFAT Signaling Pathway (AID 444; active = well fitted curve in either direction with a large enough effect, not every such curve was filed as active;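 note: carbachol stimulus at about its EC50 of 1 µM final; % is set by controls: 0 for no effect and ±100 for the full control effect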). To be noted: Jurkat NFAT-bla M1, carbachol, beta-lactamase ratio, 5 h; at 7.69 µM (top of the series) unless noted. The method in brief:
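Jurkat cells with NFAT-driven β-lactamase reporter and co-expressed M1 receptor, stimulated with carbachol (final 1 uM, ~EC50), compound titration, 5 h at 37 °C. CCF4 loaded 1 h at RT; 460/530 nm ratio gave %activity and AC50.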

A short description of assay [3]: Stat Signaling Pathway (AID 446; active = well fitted curve in either direction with a large enough effect, not every such curve was filed as active;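 note: ME-180 cervical cancer cells given 40 pM IL-6 alongside compound; SIE-controlled beta-lactamase reporter measured as 460/530 nm FRET emission ratio; % is set by controls: 0 for no effect and ±100 for the full control effect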). The settings on record: ME-180 SIE beta-lactamase reporter, IL-6 stimulated, 5 h; at 7.69 µM (top of the series) unless noted. In short, it runs like this:
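Screening format detects activators and inhibitors alike: ME-180 SIE-bla cells stimulated at 40 pM IL-6 for 5 hrs with compound, then dual-emission beta-lactamase read at 405 nm excitation.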

For assay [4], the target named is Glucocorticoid receptor (Homo sapiens) (UniProt P04150). As to the kind of experiment: GR-GFP Redistribution (AID 450;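 active = compounds whose dose series gives a full or clear partial fitted curve of increased nuclear translocation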; note: potency is the fitted concentration of half-maximal effect). The settings on record: U2OS GR-GFP nuclear translocation, laser cytometry, 2 h.
Glucocorticoid receptor (Homo sapiens), sequence (P04150 whole entry, looked up, the tested form may be a part): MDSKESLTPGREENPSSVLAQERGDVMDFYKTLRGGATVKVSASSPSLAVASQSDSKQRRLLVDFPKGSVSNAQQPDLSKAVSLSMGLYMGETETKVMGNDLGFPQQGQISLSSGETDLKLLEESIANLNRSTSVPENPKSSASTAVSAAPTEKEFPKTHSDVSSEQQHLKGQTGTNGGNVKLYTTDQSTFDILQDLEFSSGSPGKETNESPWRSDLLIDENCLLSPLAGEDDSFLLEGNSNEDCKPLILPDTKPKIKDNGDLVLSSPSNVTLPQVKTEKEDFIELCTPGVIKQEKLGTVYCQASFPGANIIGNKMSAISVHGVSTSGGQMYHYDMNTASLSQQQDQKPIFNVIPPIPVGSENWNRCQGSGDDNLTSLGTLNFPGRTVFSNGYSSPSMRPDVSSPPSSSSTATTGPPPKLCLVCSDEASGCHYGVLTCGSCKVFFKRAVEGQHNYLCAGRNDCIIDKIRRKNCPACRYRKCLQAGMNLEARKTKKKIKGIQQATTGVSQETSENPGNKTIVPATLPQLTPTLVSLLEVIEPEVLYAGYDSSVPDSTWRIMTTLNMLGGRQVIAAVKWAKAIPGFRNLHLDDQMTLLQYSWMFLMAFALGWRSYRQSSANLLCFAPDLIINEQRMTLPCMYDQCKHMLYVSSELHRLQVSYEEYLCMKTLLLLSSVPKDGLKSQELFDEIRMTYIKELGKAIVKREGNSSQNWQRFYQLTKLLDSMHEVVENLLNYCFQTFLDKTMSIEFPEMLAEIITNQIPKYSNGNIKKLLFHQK
For assay [5] the target is unchanged. As to the kind of experiment: GR-EFC Redistribution (AID 451; calls by dose curve; note: potency is the fitted concentration of half-maximal effect). The settings on record: CHO-K1 GR-EFC translocation, beta-gal luminescence, 2 h. The method in brief: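 CHO-K1 cells expressing nuclear EA and GR-ED fragments of b-gal; compounds titrated up to 46 uM final, 2 h at 37 C. GR nuclear translocation read as complemented b-gal luminescence after 1 h RT detection.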

For assay [6], the target named is Mitogen-activated protein kinase 10 (Mus musculus) (UniProt Q61831). Description: JNK3 AlphaScreen Assay (AID 530; active = well fitted curve in either direction with a large enough effect, not every such curve was filed as active;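 note: kinase came from lysate of stimulated human HepG2 cells; signal reports phosphorylation of biotinylated GST-cJun 1-79 at Ser73 with 10 µM ATP; % is set by controls: 0 for no effect and ±100 for the full control effect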). In short, it runs like this: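 Pre-activated (IL-1β/TNFα) JNK3 in HepG2 lysates phosphorylates biotin-GST-cJun(1-79), 10 uM ATP; anti-phospho-cJun(Ser73) AlphaScreen read at room temperature, pH 7.6 Tris buffer. Compounds pre-incubated 15 min as titrations.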

Assay [7] deals with 3',5'-cyclic-AMP phosphodiesterase 4B (Homo sapiens) (UniProt Q07343). Description: qHTS Assay for Inhibitors of PDE-IV (AID 607; active = well fitted activation curve with a large enough effect in the main read-out, with a control signal flat, not every such curve was filed as active; note: % of control where 0% means no effect). The method in brief:
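The readout is membrane depolarisation from a cAMP-sensing CNG channel, detected with a potential dye at ex 535/em 590. Cells were HEK293-derived (endogenous PDE-IV) at 1000 cells/well, titrated up to 22.9 uM final.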

A short description of assay [8]: Counterscreen qHTS for small molecule stabilizers of the endoplasmic reticulum resident proteome: GLuc-NoTag assay (AID 1508627).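 For activity change, negative = inhibition: 0% = thapsigargin alone and -100% = DMSO vehicle control.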 Note: potency is the fitted concentration of half-maximal effect. The method in brief: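 SH-SY5Y cells stably expressing constitutively secreted GLuc without SERCaMP tag, exposed to compound for 19 hr, then to 100 nM thapsigargin for 4 hr at 37C. Medium luciferase was read by coelenterazine luminescence without lysis.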

Assay [9] can be described thus: Confirmatory qHTS for small molecule stabilizers of the endoplasmic reticulum resident proteome: Secreted ER Calcium Modulated Protein (SERCaMP) assay (AID 1508628). Note: nearly all actives have a fitted effect of over 40% in size. Note: potency is the fitted concentration of half-maximal effect. The method in brief: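 SH-SY5Y cells stably expressing GLuc-SERCaMP, treated 16 h with compound (primary 1.53, 7.67, 38.3 uM; confirmation 11 concentrations, up to 76.6 uM), then 100 nM thapsigargin for 4 h. Secreted Gaussia luciferase in medium read by coelenterazine luminescence.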

The target in assay [10] is Lysosomal acid glucosylceramidase (Homo sapiens) (UniProt P04062). As to the kind of experiment: Glucocerebrosidase-p2 (AID 348; in the data active = potency below about 10 µM; note: potency is the fitted concentration of half-maximal effect). To be noted: purified GBA, blue fluorogenic substrate, 40 min. In short, it runs like this: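 Compounds titrated from 0.6 nM upwards against 0.2 nM enzyme in pH 5.9 citric acid/KH2PO4, taurocholate, tween-20; blue fluorogenic substrate 80 uM, 40 min room temperature, stopped and read Ex 365/Em 440 for AC50.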
Lysosomal acid glucosylceramidase (Homo sapiens), sequence (P04062 whole entry, looked up): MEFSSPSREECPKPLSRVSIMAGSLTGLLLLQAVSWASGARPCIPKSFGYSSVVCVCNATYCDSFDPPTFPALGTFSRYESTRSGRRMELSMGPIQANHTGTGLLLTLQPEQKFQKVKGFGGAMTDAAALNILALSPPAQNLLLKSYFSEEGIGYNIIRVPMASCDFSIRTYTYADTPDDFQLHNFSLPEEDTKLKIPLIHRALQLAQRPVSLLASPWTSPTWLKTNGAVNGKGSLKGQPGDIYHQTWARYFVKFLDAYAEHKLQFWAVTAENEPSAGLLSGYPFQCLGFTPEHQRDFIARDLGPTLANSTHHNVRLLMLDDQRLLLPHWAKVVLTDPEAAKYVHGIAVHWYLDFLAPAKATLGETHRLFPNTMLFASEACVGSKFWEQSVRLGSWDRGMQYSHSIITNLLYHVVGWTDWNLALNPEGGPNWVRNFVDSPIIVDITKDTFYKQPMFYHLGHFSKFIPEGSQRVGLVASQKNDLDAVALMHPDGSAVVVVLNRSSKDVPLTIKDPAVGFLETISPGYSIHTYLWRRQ

The nature of assay [11]: qHTS Assay for Identification of Small Molecule Agonists for Hypoxia Response Element Signaling Pathway (AID 914; active = well fitted activation curve with a large enough effect in the signal ratio, with a control signal flat, not every such curve was filed as active; the % refers to the signal ratio; note: potency is the fitted concentration of half-maximal effect). To be noted: ME-180 (cervical carcinoma) HRE-bla reporter, beta-lactamase ratio, CoCl2, 17 h; activation: stronger effect = higher value. In short, it runs like this:
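A beta-lactamase reporter under hypoxia response element control in ME-180 cells served as the system. Compound titrations plus EC50 CoCl2 ran 17 h at 37 degrees Celsius; AC50 values were fitted from %Activity.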

Assay [12] in a line: qHTS Assay for Lipid Storage Modulators (AID 1519; calls by dose curve). To be noted: Drosophila S3 cells, BODIPY lipid droplet/cell ratio, laser cytometry, cells loaded with oleic acid; for activity change, negative = inhibition: at 57.5 µM (top of the series). The method in brief: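 Cells seeded at 5,000 per well were treated with compounds over a concentration series and loaded with oleic acid (400 uM, as added). Lipid droplet fluorescence (488 nm excitation, 500-530 nm channel) was read by laser-scanning cytometry and normalized to 20 uM Triacsin C.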

Assay [13] in a line: Cell Viability qHTS for small molecule stabilizers of the endoplasmic reticulum resident proteome (AID 1508629). The settings on record: cell viability counter-screen, 100 nM thapsigargin for final 4 h.
Assay [14] addresses Dual specificity protein kinase CLK4 (Homo sapiens) (UniProt Q9HAZ1). As to the kind of experiment: qHTS Assay for Inhibitors of CDC-like Kinase 4 (Kinase-Glo Assay) (AID 1770). Note: potency is the fitted concentration of half-maximal effect; nearly all actives have a fitted effect of over 65% in size. The method in brief: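 Substrate mix (RS peptide 100 uM, ATP 1 uM) dispensed, compound pinned in, then Clk4 added to 25 nM final. Incubated 4.5 h at RT; Kinase-Glo reagent added, luminescence read after 5 min.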

For assay [15] the target is unchanged. Description: qHTS Assay for Inhibitors of CDC-like Kinase 4 (ADP-Glo Assay) (AID 1771). Note: potency is the fitted concentration of half-maximal effect; nearly all actives have a fitted effect of over 70% in size. The method in brief: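 Luminescence from ADP-Glo reports ADP produced by 25 nM Clk4 acting on 100 uM RS repeat peptide with 1 uM ATP over 1 hr at room temperature; residual ATP is depleted before ADP is converted to ATP for detection.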
Assay [16] shares this target. Description: qHTS Assay for Inhibitors of CDC-like Kinase 4 (ADP-FP Assay) (AID 1795). Note: potency is the fitted concentration of half-maximal effect; nearly all actives have a fitted effect of over 60% in size. In short, it runs like this: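 Clk4 6.25 nM; RS peptide 100 uM; ATP 1 uM; 25 mM Tris pH 7.5, 10 mM MgCl2; 1 h reaction. ADP detected via antibody/orange tracer FP displacement; TG003 positive control.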
Assay [17] addresses Ubiquitin carboxyl-terminal hydrolase 1 (Homo sapiens) (UniProt O94782). Description: Inhibitors of USP1/UAF1: Pilot qHTS (AID 504865).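 Note: rhodamine fluorescence freed from ubiquitin-rhodamine substrate followed over time; top concentration of the series differs between compounds; % is set by controls: 0 for no effect and ±100 for the full control effect; nearly all actives have a fitted effect of over 35% in size.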 The method in brief: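 In 50mM HEPES pH 7.8 containing 0.5mM EDTA, 1mM TCEP, 0.1 mg/ml BSA and 0.01% Tween-20, 1nM USP1/UAF1 is exposed to compound for 15 min, then Ub-Rho (150nM final) is added and fluorescence is read over time.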
[18] abbreviates: measured here: cell count channel max response.
[19] abbreviates: measured here: lipid channel max response.

Inconclusive results are not listed. The source made the active and inactive calls. Unless noted, calls come from the whole dose curve; as a rule, active = well fitted curve in the direction sought with a large enough effect; inconclusive = small, poorly fitted or top-dose-only effect, or another doubt; inactive = no such curve, though single readings can be large; an effect the other way counts as inactive or inconclusive. Residues, ends and D or L forms follow the SMILES beside them.

3',5'-cyclic-AMP phosphodiesterase 4B (Homo sapiens), sequence (Q07343 whole entry, looked up): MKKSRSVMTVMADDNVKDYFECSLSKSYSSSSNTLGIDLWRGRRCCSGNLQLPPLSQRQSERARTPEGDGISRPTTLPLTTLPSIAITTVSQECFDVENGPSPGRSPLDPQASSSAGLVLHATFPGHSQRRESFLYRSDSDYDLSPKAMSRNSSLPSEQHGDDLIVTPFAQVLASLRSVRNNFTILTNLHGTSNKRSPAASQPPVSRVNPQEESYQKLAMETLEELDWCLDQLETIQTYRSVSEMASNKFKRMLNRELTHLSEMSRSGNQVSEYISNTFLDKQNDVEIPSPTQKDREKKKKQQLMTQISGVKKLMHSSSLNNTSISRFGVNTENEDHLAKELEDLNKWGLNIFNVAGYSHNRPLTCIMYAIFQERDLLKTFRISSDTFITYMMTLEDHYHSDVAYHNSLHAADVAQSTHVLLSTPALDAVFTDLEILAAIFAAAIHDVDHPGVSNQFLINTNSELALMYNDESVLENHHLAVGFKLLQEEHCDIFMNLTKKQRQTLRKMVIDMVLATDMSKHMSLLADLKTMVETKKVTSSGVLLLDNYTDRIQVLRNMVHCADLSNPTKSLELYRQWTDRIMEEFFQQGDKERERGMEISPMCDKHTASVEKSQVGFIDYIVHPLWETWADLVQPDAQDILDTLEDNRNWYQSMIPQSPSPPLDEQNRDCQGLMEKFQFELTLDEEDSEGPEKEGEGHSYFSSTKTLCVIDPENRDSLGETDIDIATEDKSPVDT
Dual specificity protein kinase CLK4 (Homo sapiens), sequence (Q9HAZ1 whole entry, looked up): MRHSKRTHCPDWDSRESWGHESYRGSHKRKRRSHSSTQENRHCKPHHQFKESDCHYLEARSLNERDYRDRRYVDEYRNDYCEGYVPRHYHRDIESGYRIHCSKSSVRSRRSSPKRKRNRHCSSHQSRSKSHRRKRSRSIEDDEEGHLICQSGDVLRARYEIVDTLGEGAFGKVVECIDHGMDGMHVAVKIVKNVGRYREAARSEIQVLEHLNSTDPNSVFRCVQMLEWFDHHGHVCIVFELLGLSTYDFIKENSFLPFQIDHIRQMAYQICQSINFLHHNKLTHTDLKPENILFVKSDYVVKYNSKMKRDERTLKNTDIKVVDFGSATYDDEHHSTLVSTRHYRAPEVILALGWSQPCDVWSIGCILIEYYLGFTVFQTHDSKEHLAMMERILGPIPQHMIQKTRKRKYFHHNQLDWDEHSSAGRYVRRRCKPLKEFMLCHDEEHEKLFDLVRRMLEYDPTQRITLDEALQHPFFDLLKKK
Ubiquitin carboxyl-terminal hydrolase 1 (Homo sapiens), sequence (O94782 whole entry, looked up): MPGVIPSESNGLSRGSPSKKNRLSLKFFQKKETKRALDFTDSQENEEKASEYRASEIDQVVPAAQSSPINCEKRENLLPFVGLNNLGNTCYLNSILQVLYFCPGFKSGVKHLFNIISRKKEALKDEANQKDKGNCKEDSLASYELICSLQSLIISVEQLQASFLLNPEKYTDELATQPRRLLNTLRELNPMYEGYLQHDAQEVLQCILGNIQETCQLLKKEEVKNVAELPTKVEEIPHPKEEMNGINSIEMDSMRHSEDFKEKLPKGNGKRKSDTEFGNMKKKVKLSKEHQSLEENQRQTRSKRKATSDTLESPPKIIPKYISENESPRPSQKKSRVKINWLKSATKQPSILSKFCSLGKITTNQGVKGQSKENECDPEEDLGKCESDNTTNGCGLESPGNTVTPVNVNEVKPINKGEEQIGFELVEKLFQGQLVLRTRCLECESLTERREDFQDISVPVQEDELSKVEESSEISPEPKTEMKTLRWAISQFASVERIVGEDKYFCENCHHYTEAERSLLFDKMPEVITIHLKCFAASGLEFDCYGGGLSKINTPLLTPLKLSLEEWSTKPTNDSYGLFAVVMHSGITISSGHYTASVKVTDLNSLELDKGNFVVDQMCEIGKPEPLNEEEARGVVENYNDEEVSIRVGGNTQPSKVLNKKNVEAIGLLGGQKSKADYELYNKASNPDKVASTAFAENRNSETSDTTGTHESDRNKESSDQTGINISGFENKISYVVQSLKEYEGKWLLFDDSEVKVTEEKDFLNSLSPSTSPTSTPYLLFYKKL

With `COc1cccc(Cn2c(=O)c(C)nc3cnc(N4CCNCC4)nc32)c1`, the activity change, negative = inhibition in assay [1] was 4.85% (inactive); in assay [2] it was -10.9% (inactive). The activity, negative = inhibition in [3] is -3.45% (inactive). The Potency is > 9.22 µM (inactive) in assay [4], > 46 µM (inactive) in assay [5], 28.2 µM (active) in [8] and 35.5 µM (active) in assay [9]. In assay [6], the call was inactive. Also, in assay [7], the Potency result is “inactive”.

As to `CN1CCN(c2ncc3nc(-c4ccccc4)c(=O)n(-c4ccccc4)c3n2)CC1`, the Potency in assay [10] was > 11.4 µM (inactive); in assay [4] it was > 9.22 µM (inactive); in [5], > 46 µM (inactive); in assay [11], 3.16 µM (active); in assay [9] it was 25.1 µM (active). The molecule was classed as inactive in [6]. For the same molecule, the Potency entry in assay [7] and in [8] was “inactive” throughout.

In the case of `O=C(Nc1cccc(F)c1)N1CCC2(CC1)CCN(S(=O)(=O)c1ccccc1)CC2`, the Potency is > 11.4 µM (inactive) in assay [10] and > 46 µM (inactive) in [5]. Moreover, the activity change, negative = inhibition in assay [1] was -14.1% (inactive); in [2], 11.4% (inactive); in [12], -0.528% (inactive). Further, the activity, negative = inhibition in assay [3] was -8.13% (inactive). In addition, the call in [6] was inactive. Further, the Potency result in assay [7], in [8] and in assay [9] was “inactive” each time. The max response in assay [12] (setting [18]) was 0.271%; in [12] (setting [19]), 1.82%; in assay [13] it was 3.59% (inactive).

For `CC[C@H](C)[C@H](NC(=O)[C@H](CC(=O)O)NC(=O)[C@H](CC(N)=O)NC(=O)[C@@H](NC(=O)[C@H](CCCNC(=N)N)NC(=O)[C@@H](NC(=O)[C@@H](NC(=O)[C@@H](NC(=O)[C@@H](NC(=O)[C@H](CCCCN)NC(=O)[C@@H](NC(=O)[C@H](CC(C)C)NC(=O)[C@@H](NC(=O)[C@H](CCCCN)NC(=O)[C@@H](NC(=O)[C@H](CC(=O)O)NC(=O)[C@H](CC(=O)O)NC(=O)[C@H](CCC(N)=O)NC(=O)[C@@H](NC(=O)[C@H](CCCCN)NC(=O)[C@H](CCC(N)=O)NC(=O)[C@@H](NC(=O)[C@@H]1CCCN1C(=O)[C@@H](N)C(C)C)[C@@H](C)CC)C(C)C)[C@@H](C)O)[C@@H](C)O)[C@@H](C)CC)[C@@H](C)O)[C@@H](C)CC)C(C)C)[C@@H](C)O)[C@@H](C)CC)C(=O)N[C@@H](CO)C(=O)N[C@@H](Cc1cnc[nH]1)C(=O)N[C@H](C(=O)N[C@@H](CCC(N)=O)C(=O)N[C@@H](CO)C(=O)N[C@H](C(=O)N[C@@H](CO)C(=O)N[C@@H](CO)C(=O)N[C@@H](CCCCN)C(=O)N[C@@H](CCC(N)=O)C(=O)N[C@@H](CCCCN)C(=O)O)C(C)C)[C@@H](C)O` (H-VPIQKVQDDTKTLIKTIVTRINDISHTQSVSSKQK-OH), in assay [8], the activity change, negative = inhibition is -4.21% [at 9.46 µM] (inactive). Besides, the activity change, negative = decrease in assay [9] is -1.59% [at 9.4 µM] (inactive). In assay [13], the max response was 4.6% (inactive).

Take `COCCn1c(=O)c(CCc2ccccc2)nc2cnc(N3CCN(C)CC3)nc21`: the Potency is > 11.4 µM (inactive) in assay [10], > 9.22 µM (inactive) in [4] and > 46 µM (inactive) in assay [5]. Further, the activity change, negative = inhibition in [1] is 2.87% (inactive); in assay [2] it was -7.4% (inactive); in [12], 5.96% (inactive). Also, the activity, negative = inhibition in [3] is -8.57% (inactive). In addition, in [6], the outcome was inactive. The Potency entry in assay [7] and in assay [8] was “inactive” throughout. Further, the max response is -2.68% in [12] (setting [18]), 4.85% in [12] (setting [19]) and 0.276% (inactive) in assay [13].

Take `CN1CCN(c2nc(-c3ccc4c(c3)OCO4)nc3ccccc23)CC1`: the Potency was > 11.4 µM (inactive) in [10]; > 46 µM (inactive) in [4]; > 46 µM (inactive) in assay [5]; 17.8 µM (active) in assay [14]; 15.8 µM (active) in assay [15]; 14.1 µM (active) in assay [16]. The Potency in [9] was 20 µM (active). Besides, the figures for the activity change, negative = inhibition in [1] and in assay [12] were 21.8% (inactive) and 8.71% (inactive), respectively. Also, the activity, negative = inhibition in assay [3] was -4.65% (inactive). In addition, in [6], the molecule was called inactive. Further, the max response in assay [12] (setting [18]) was determined as 28%; in [12] (setting [19]) it was 35.9%. Further, the Potency entry in assay [17] and in [8] was “inactive” in each case.
